High-throughput results (PubChem BioAssay)
E coli Lon inh: inhibits E. coli Lon protease; P0A9M0; purified E. coli Lon protease, fluorescence polarization; inhibition, % at 7.94 µM; 0.42% of 360,000 active; AID 602123; in the data active means inhibition above about 13%, passing the limit was not always enough
MEX-5 binding: C. elegans MEX-5 TCR-2 RNA binding activity; Q9XUB2; MEX-5/FITC-TCR2 RNA binding, fluorescence polarization; stronger effect = lower value; activity score (negative = inhibition of binding), % at 10 µM; 0.38% of 300,000 active; AID 1832;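 active means inhibition past about -25% in most replicates, and total fluorescence under double the plate's negative control median, limit read from the data; inconclusive means replicates evenly split on the limit, or fluorescence at least double controls; inactive means too little inhibition in most replicates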
Target sequence (Q9XUB2 whole entry, looked up): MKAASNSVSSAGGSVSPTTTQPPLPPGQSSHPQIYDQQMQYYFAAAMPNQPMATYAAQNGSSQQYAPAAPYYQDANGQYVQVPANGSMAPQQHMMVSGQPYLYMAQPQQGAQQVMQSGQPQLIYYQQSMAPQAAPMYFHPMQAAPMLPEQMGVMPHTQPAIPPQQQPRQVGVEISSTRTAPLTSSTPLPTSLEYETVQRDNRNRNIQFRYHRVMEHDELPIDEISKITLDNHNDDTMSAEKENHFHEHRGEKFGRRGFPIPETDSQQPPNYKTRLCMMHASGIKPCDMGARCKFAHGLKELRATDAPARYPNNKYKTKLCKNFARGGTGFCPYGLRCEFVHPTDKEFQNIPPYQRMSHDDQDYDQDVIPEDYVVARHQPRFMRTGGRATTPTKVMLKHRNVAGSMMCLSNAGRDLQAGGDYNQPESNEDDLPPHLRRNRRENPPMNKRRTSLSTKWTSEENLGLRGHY
MCL1 BIM primary: MCL1-BIM-BH3 interaction inhibition (human) | inhibition, % at 10.9 µM | GST-MCL1 / FITC-Bim-BH3 fluorescence polarization | 0.68% of 320,000 active | AID 2057;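 active means inhibition above the mean inhibition of all tested compounds plus 3 SD, set per campaign, cut at about 40% in these data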;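 further: higher means more loss of mP so more displacement of Bim peptide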
GLD-1 RNA inh: GLD-1-TGE RNA interaction inhibition (C. elegans) | Q17339 | purified GLD-1 + fluorescein TGE RNA, fluorescence polarization | inhibition, % at 5.96 µM | 0.44% of 320,000 active;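 active means percent inhibition above a per-plate cutoff, the plate mean of test compounds plus 3 SD, cut at about 30% in these data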
EBV gp42 block: EBV gp42 inhibition; Q1HVG2; 0.42% of 220,000 active; AID 1085; inhibition, % (tested at 21.74 µM); Fluorescence polarization binding assay, mP read-out; in the data active means inhibition above about 50%
Target sequence (Q1HVG2 whole entry, looked up): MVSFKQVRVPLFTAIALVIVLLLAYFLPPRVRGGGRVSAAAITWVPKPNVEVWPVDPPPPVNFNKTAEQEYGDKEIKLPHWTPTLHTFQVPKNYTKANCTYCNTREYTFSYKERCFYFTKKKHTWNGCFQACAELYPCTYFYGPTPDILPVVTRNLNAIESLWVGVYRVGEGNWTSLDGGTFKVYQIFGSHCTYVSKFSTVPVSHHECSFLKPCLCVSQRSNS
Bcl-xL primary: inhibitors of human Bcl-xL | AID 2129 | inhibition, % at 10.9 µM | 0.7% of 320,000 active | GST-Bcl-xL / FITC-Bim BH3 peptide fluorescence polarization;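 active means inhibition above the mean of all tested compounds plus 3 SD, cutoff set per campaign, cut at about 30% in these data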;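 further: inhibitors lower millipolarization by displacing the labeled peptide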
BCLXL inh confirm: Bcl-xL (human) inhibition, MCL1 counter-screen confirmation; shares compounds with MCL1 BIM primary; inhibition, % at 10.9 µM; AID 2166; GST-Bcl-xL / FITC-Bim BH3 peptide FP binding; 54% of 1,700 active;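 active means inhibition above a cutoff equal to the mean inhibition of all tested compounds plus 3 SD, cut at about 30% in these data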
MCL1 BIM confirm: MCL1-BIM-BH3 interaction inhibition, confirmation. shares compounds with MCL1 BIM primary. GST-MCL1 / FITC-Bim-BH3 fluorescence polarization. inhibition, % at 10.9 µM. 61% of 1,700 active. AID 2168;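 active means inhibition above the average of all tested compounds plus 3 SD, cut at about 40% in these data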
GLD1 RNA confirm: confirmation of C. elegans GLD-1 TGE RNA binding inhibitors | shares compounds with GLD-1 RNA inh | GLD-1/FL-TGE RNA fluorescence polarization, biochemical | inhibition, % at 5.96 µM | 10% of 550 active | AID 2459;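 active means average inhibition across triplicates above the hit cutoff set in the primary screen, cut at about 32% in these data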
Large screens that a line does not name were inactive (follow-up assays come after a bar, where shown). The list is not random: actives were taken first. Their share in the collection is about 1.4%.

OC(c1cccc(F)c1)c1ncc(-c2ccc(C(F)(F)F)cc2)[nH]1 (stereo not given)	none (no result: MEX-5 binding, MCL1 BIM primary, GLD-1 RNA inh, EBV gp42 block, Bcl-xL primary)
Cc1ccc(C)c2c1c1ccccc1n2C	none
Cc1cccc(OCc2nnc(SCC(=O)NC3CCCCC3)n2C)c1	none (no result: EBV gp42 block)
CCN(CC)c1ccc(NC(=O)COC(=O)/C=C/c2nc3ccccc3s2)cc1	none
COc1cccc(C2=CC(c3ccc(C)cc3)n3ncnc3N2)c1 (stereo not given)	MCL1 BIM primary 60.0, GLD-1 RNA inh 56.5, Bcl-xL primary 55.0 (no result: E coli Lon inh) | BCLXL inh confirm inactive | MCL1 BIM confirm 41.7
CC(C)(C)OC(=O)NCCCC1=CC2=CC(=O)C(C)(OC(=O)C3CCCC3)C(=O)C2=CO1 (stereo not given)	MCL1 BIM primary 74, GLD-1 RNA inh 79, Bcl-xL primary 65 (no result: E coli Lon inh, EBV gp42 block) | BCLXL inh confirm 48 | MCL1 BIM confirm 66
O=C(N1CCOCC1)N1CCC(n2nnc3cc(F)ccc32)CC1	MEX-5 binding -26.8, MCL1 BIM primary 86.8, GLD-1 RNA inh 40.1, Bcl-xL primary 75.8 | BCLXL inh confirm 53.7 | MCL1 BIM confirm 61.9
CCc1cc(=O)oc2cc(C)c(CN3CCCC3)c(O)c12	MCL1 BIM primary 72, Bcl-xL primary 33 | BCLXL inh confirm 52 | MCL1 BIM confirm 88
COc1ccc2oc(C(=O)OC(C)C(=O)NCc3ccccc3)c(C)c2c1 (stereo not given)	MCL1 BIM primary 44 (no result: EBV gp42 block) | BCLXL inh confirm inactive | MCL1 BIM confirm inactive
Cc1cc[n+](-c2[nH]c(=O)sc2/C=N/N=C(\[O-])CCn2c3ccccc3c3ccccc32)cc1	MCL1 BIM primary 49.0 (no result: MEX-5 binding) | BCLXL inh confirm inactive | MCL1 BIM confirm 50.1
CN(C)c1ccc(N2C(=O)CSC2=S)cc1	MCL1 BIM primary 46, Bcl-xL primary 39 | BCLXL inh confirm inactive | MCL1 BIM confirm inactive
O=C(O)c1ccccc1N=Nc1ccc(O)cc1	MCL1 BIM primary 64, GLD-1 RNA inh 39, Bcl-xL primary 58 (no result: EBV gp42 block) | BCLXL inh confirm 52 | MCL1 BIM confirm 60 | GLD1 RNA confirm 33
Cn1c(-c2c(N)n(CCCc3ccccc3)c3nc4ccccc4nc23)nc2ccccc21	none (no result: MCL1 BIM primary, GLD-1 RNA inh, Bcl-xL primary)
COc1ccc(C(=O)N/C(=C/c2ccccc2F)C(=O)NCCN2CCOCC2)cc1OC	none (no result: EBV gp42 block)
CC1(C)CC(=O)C=C(Nc2ccccc2N)C1	none (no result: EBV gp42 block)
O=C1CCNc2cc3ccccc3cc21	MCL1 BIM primary 130.6, GLD-1 RNA inh 56.7, Bcl-xL primary 112.1 | BCLXL inh confirm 114.3 | MCL1 BIM confirm 143.7
N#Cc1c(-c2ccco2)cc(-c2cccnc2)nc1N	MCL1 BIM primary 75, GLD-1 RNA inh 44, Bcl-xL primary 46 | BCLXL inh confirm inactive | MCL1 BIM confirm inactive | GLD1 RNA confirm inactive
O=S(=O)(c1cccs1)N1CN(Cc2ccco2)c2nc3ccccc3nc21	MCL1 BIM primary 172, GLD-1 RNA inh 140, Bcl-xL primary 156 | BCLXL inh confirm inactive | MCL1 BIM confirm inactive
CC1CCCN(Cc2c(O)ccc3c2O/C(=C\c2ccco2)C3=O)C1 (stereo not given)	MEX-5 binding inconclusive, MCL1 BIM primary 152, GLD-1 RNA inh 95, Bcl-xL primary 123 | BCLXL inh confirm 119 | MCL1 BIM confirm 133
COc1ccc2c(c1)C(CC(C)=O)N(c1ccc(-c3cccnc3)cc1)C(c1ccsc1)=C2 (stereo not given)	none (no result: MEX-5 binding, MCL1 BIM primary, GLD-1 RNA inh, EBV gp42 block, Bcl-xL primary)
CCOC(=O)c1sc(=S)n(-c2ccc3c(c2)OCO3)c1N	MCL1 BIM primary 49, GLD-1 RNA inh 49, Bcl-xL primary 106 | BCLXL inh confirm inactive | MCL1 BIM confirm inactive | GLD1 RNA confirm inactive
Clc1cccc(C2Nc3cccc4cccc(c34)N2)c1Cl	none (no result: EBV gp42 block)
N#Cc1c(SCC(=O)N2CCOCC2)nsc1SCC(=O)N1CCOCC1	MCL1 BIM primary 76, GLD-1 RNA inh 50, Bcl-xL primary 66 | BCLXL inh confirm inactive | MCL1 BIM confirm inactive | GLD1 RNA confirm inactive
CN(C(=O)c1cc(S(=O)(=O)N2CCc3ccccc32)cn1C)C1CCCCC1	none (no result: EBV gp42 block)
CC(=O)Nc1cccc(-c2nnc(-c3ccc(C)cc3)o2)c1	none (no result: MCL1 BIM primary, GLD-1 RNA inh, EBV gp42 block, Bcl-xL primary)
Cc1cc(OCCCCn2ccnc2)cc(C)c1Cl	none
O=C(CNC(=O)c1ccccc1F)NCc1ccncc1	none (no result: MEX-5 binding, MCL1 BIM primary, EBV gp42 block, Bcl-xL primary)
Cn1c(=O)c(S(=O)C2CCCCC2)c(O)c2ccccc21 (stereo not given)	none (no result: EBV gp42 block)
Cc1sc2ncn(CC(=O)NCc3ccco3)c(=O)c2c1-c1ccc(F)cc1	none
CNc1ccc(Br)cc(C(=O)/C=C/c2ccc3c(c2)OCO3)c1=O	MCL1 BIM primary 49 | BCLXL inh confirm inactive | MCL1 BIM confirm inactive
CCOC(=O)C1=C[C@@H](C(C)(C)C)N(S(=O)(=O)c2ccc(C)cc2)[C@H]1c1ccc(F)cc1	none (no result: MEX-5 binding, MCL1 BIM primary, GLD-1 RNA inh, EBV gp42 block, Bcl-xL primary)
Nc1ccc(O)c2c1C(=O)c1ccccc1C2=O	MCL1 BIM primary 158, GLD-1 RNA inh 82, EBV gp42 block 125, Bcl-xL primary 123 | BCLXL inh confirm 120 | MCL1 BIM confirm 177 | GLD1 RNA confirm 67
COc1cccc(CNS(=O)(=O)c2c(C)nc3sccn3c2=O)c1	none (no result: EBV gp42 block)
CCCCCCn1c(=O)[nH]c2nc3cc(N)ccc3nc2c1=O	MEX-5 binding -48.7, MCL1 BIM primary active, GLD-1 RNA inh 187.3, EBV gp42 block 148.5, Bcl-xL primary 187.1 (no result: E coli Lon inh) | BCLXL inh confirm 171.2 | MCL1 BIM confirm 197.9
CNc1ccccc(-c2ccc3ccccc3n2)c1=O	MCL1 BIM primary 58, GLD-1 RNA inh 35, Bcl-xL primary 48 | BCLXL inh confirm 79 | MCL1 BIM confirm 95 | GLD1 RNA confirm inactive
CN(C)c1ccc(C(CNC(=O)c2ccc(-c3ccccc3)cc2)N2CCOCC2)cc1 (stereo not given)	MCL1 BIM primary 89, GLD-1 RNA inh 37, Bcl-xL primary 80 (no result: EBV gp42 block) | BCLXL inh confirm inactive | MCL1 BIM confirm inactive | GLD1 RNA confirm inactive
CN(CCCn1cnc2c(OCc3ccccc3)ncnc21)Cc1ccco1	none (no result: MEX-5 binding, MCL1 BIM primary, GLD-1 RNA inh, EBV gp42 block, Bcl-xL primary)
Cc1ccccc1N=Cc1c(O)n(-c2nccs2)c(=O)c2ccccc12	none
CC1(O)C(=O)C=C2C=C(c3ccc(C#N)cc3)OC=C2C1=O (stereo not given)	MCL1 BIM primary 47.2 (no result: E coli Lon inh, EBV gp42 block) | BCLXL inh confirm inactive | MCL1 BIM confirm 40.3
